In all, about 310,000 compounds went through this assay and about 14,000 (4.5%) showed an effect of 50% or more. Effects have a minus sign here. What follows is part of a selection rich in strong results, with near analogues and random picks from the rest.
Molecular target: human ether-à-go-go-related gene (hERG) potassium channel (human, UniProt Q12809)
Experiment: primary screen, population patch clamp on CHO cells stably expressing hERG; higher = less effect of the substance
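Also: peak tail current of the secondary pulse compared with the same well before compound.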

human ether-à-go-go-related gene (hERG) potassium channel, sequence (Q12809 whole entry, looked up): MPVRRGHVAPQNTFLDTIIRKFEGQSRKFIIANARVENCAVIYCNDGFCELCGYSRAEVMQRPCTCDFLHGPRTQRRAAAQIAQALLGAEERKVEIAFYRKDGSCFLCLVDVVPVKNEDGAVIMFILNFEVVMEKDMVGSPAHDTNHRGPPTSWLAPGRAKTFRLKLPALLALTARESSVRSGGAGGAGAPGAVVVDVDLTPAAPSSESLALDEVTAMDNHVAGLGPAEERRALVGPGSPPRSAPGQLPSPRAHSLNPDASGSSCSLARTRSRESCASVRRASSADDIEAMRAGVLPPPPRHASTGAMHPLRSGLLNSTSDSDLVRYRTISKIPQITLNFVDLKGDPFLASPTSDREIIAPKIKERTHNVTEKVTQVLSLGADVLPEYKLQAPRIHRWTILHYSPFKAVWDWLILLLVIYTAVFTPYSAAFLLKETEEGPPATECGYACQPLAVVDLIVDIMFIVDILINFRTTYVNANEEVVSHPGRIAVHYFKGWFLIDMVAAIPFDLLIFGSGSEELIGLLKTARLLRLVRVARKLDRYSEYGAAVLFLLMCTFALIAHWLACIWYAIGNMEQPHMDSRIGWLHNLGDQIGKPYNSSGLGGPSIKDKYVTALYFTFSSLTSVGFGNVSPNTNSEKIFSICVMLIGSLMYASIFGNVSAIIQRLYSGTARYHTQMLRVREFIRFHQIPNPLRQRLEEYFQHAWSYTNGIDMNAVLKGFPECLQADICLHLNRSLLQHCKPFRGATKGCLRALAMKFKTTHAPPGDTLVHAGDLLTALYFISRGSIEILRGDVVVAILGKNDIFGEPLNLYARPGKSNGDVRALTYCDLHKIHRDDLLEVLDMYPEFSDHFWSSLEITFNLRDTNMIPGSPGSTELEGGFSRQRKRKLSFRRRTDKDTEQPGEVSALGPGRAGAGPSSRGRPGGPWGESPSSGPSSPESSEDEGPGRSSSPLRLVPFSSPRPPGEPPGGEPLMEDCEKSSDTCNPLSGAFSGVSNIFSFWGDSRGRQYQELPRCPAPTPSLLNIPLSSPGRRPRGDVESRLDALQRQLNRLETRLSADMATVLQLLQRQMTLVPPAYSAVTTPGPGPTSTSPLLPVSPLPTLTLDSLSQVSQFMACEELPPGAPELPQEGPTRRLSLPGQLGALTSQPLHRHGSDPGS

Row | Compound | hERG current change (%, negative = inhibition) at 10uM
1 | O=C(COC(=O)Cc1ccccc1)Nc1ccc(SC(F)F)cc1 | 5.27%
2 | Nc1ccc(-c2cc(N)n(-c3ccccc3)n2)cc1 | 0.669%
3 | Cc1ccc(C2=C/C(=C\c3cccnc3)C(=O)O2)cc1 | 30.8%
4 | CCCCCCn1c(N)c(C(=O)NCCN2CCOCC2)c2nc3ccccc3nc21 | -8.61%
5 | Cc1cccc(CN2CCN(Cc3ccc(Cl)cc3)CC2)c1.O=C(O)C(=O)O | -40%
6 | O=C(c1ccccc1F)N1CCCC(C(=O)N2CCc3ccccc3C2)C1 (stereo not shown) | -8.64%
7 | COc1ccccc1OCc1nc(C#N)c(NCCCn2ccnc2)o1 | 6.7%
8 | COc1ccc(C(=S)N2CCCC2)cc1OC | 2.36%
9 | COc1cccc2sc(N(CCCN(C)C)C(=O)COc3ccc(Cl)cc3)nc12.Cl | -80.2%
10 | Cc1cc(NC(=O)c2cc([N+](=O)[O-])cc([N+](=O)[O-])c2)n(-c2ccccc2)n1 | 7.63%
11 | Cc1ccc(C2Nc3ccccc3C(=O)N2Cc2ccco2)cc1 (stereo not shown) | -32.5%
12 | COc1ccc(C(=O)Nc2ccnn2C2CCN(C3CCC3)CC2)cc1 | 20.7%
13 | Cc1cc(C)n2nc(CC(=O)NCc3ccc(F)cc3)nc2n1 | -0.0725%
14 | COc1cc(OC)cc(C(=O)Oc2c(CN3CCOCC3)cc(Cl)c3cccnc23)c1 | -15.5%
15 | CC(=O)Nc1ccc(NC(=O)C2CC(=O)Nc3nc4ccccc4n32)cc1 (stereo not shown) | 24.6%
16 | O=C(NCC(=O)N1CCN(C(=O)c2ccco2)CC1)c1ccccc1 | -7.74%
17 | CC(C)Oc1ccc(CNC(=O)Oc2ccccc2)cc1 | 8.19%
18 | COc1ccc(F)cc1C(=O)C1CCCN(Cc2cnc(N3CCCC3)s2)C1 (stereo not shown) | -29.4%
19 | O=C(/C=C/c1ccccc1)N1CCN(Cc2nc3ccccc3c(=O)[nH]2)CC1 | -64.7%
20 | COc1cc(CC(=O)NCC2CCCCC2)cc(OC)c1OC | 19.6%
21 | O=S(=O)(c1ccc(F)cc1)N1CCN(c2nc(-c3cccnc3)nc3ccccc23)CC1 | -72%
22 | COCCN(CCOC)S(=O)(=O)c1ccc(NC(=O)c2cnccn2)cc1 | 13.1%
23 | COc1cccc(N(C(=O)Cn2nnc(-c3cccs3)n2)C(C(=O)NC2CCCCC2)c2ccncc2)c1 (stereo not shown) | 8%
24 | Cc1c(NC(=O)Cn2cc([N+](=O)[O-])cn2)c(=O)n(-c2ccccc2)n1C | 11.7%
25 | O=C(c1ccccc1S(=O)(=O)NCC(O)COc1ccc([N+](=O)[O-])cc1)N1CCCCC1 (stereo not shown) | -56.8%
26 | COc1ccc(N2CCN(C(=O)c3ccc(F)cc3)CC2)c([N+](=O)[O-])c1 | -70.1%
27 | Nc1c(C(=O)C2CC2)sc2nc(-c3ccccc3)cc(C(F)(F)F)c12 | 18.8%
28 | Cc1ccc(CNC(=O)C2CCC(=O)N(CCc3ccccn3)C2)s1 (stereo not shown) | 2.53%

Row | Compound | hERG current change (%, negative = inhibition) at 10uM
29 | COc1ccc(NC(=O)c2ccc(S(=O)(=O)N3CCOCC3)o2)cc1 | 0.458%
30 | CC(O)c1c(OCc2ccccc2)ncnc1OCc1ccccc1 (stereo not shown) | -15.5%
31 | Cc1sc2ncnc(N/N=C/c3ccc(O)cc3)c2c1C | 2.28%
32 | CCc1ccc(CN2CCC(n3nccc3NC(=O)c3ccccc3Cl)CC2)cc1 | -84.4%
33 | CSCCC(NC(=O)c1ccc(Cl)cc1)C(=O)OCC(=O)NCc1ccco1 (stereo not shown) | -23.8%
34 | COc1ccc(CNCCC(c2ccc(OC(C)C)cc2)c2ccccc2OC)cc1OC (stereo not shown) | -71.3%
35 | COc1cc(CN2CCCCCC2)cc(OC)c1OC.O=C(O)C(=O)O | 13.8%
36 | CSc1nc(C)cc(-n2ccc(=O)[nH]c2=O)n1 | -3.54%
37 | CCCCc1cc(=O)oc2cc(OC(C)C(=O)NCc3ccccn3)c(Cl)cc12 (stereo not shown) | -13.6%
38 | CCN1CCN(c2ccc(S(=O)(=O)N3CCCCC3)cc2NC(=O)/C=C/c2cc(OC)ccc2OC)CC1 | -52.7%
39 | Cc1ccc2[nH]c3c(=O)n(CCC4=CCCCC4)cnc3c2c1 | 4.95%
40 | Cc1ccc(C(=O)COC(=O)CNC(=O)c2ccc(Br)o2)cc1[N+](=O)[O-] | 4.86%
41 | COc1ccc(OC)c(-c2nn(-c3ccccc3)cc2C(=O)NCC(c2cccs2)N2CCOCC2)c1 (stereo not shown) | -30.2%
42 | COc1ccc(C(=O)NC2CCN(CC(=O)NCc3ccccc3)CC2)cc1 | -24.4%
43 | CN1C(C(=O)NCc2ccccc2)CC2Cn3c(nc4ccccc43)C21 (stereo not shown) | -0.69%
44 | COc1cccc2c(=O)cc(C)n(CC(=O)Nc3ccc(Br)cc3)c12 | 12.8%
45 | COC(C(=O)Nc1ccc(F)c(F)c1)c1ccccc1 (stereo not shown) | -13.7%
46 | Cc1ccc2cc(C#N)c(NCCNC(=S)NCCCN(C)C)nc2c1C | -0.554%
47 | COCCNC(=O)c1c[nH]c2ccc(S(=O)(=O)N3CCc4ccccc43)cc2c1=O | 6.11%
48 | CC(=O)c1c(C)nc(-c2ccc3c(c2)OCO3)n1O | 0.643%
49 | COc1cccc(N2CCN(C3C4CC5CC(C4)CC3C5)CC2)c1 (stereo not shown) | 2.54%
50 | O=C(CSc1nnnn1-c1ccccc1)NCC1(N2CCCCC2)CCCCC1 | -62.3%
51 | CC(=O)Oc1ccc2c(C)c(CC(=O)N3CCN(C(=O)C4COc5ccccc5O4)CC3)c(=O)oc2c1C (stereo not shown) | -69.6%
52 | Cc1ccc(C(=O)Nc2c(C)n(C)n(-c3ccccc3)c2=O)cc1S(=O)(=O)N1CCOCC1 | 0.249%
53 | COCCN(CCOC)C(=O)COC(=O)c1ccc(Cl)c(S(=O)(=O)N(C)c2ccccc2)c1 | -48.4%
54 | Cc1cccc(N2CCN(C(=O)Cn3nc(C)n4cccc4c3=O)CC2C)c1 (stereo not shown) | 1.19%
55 | COc1ccc(C(=O)COC(=O)Cc2c[nH]c3ccccc23)c(OC)c1 | 4.87%

Reference: paper PMC4336329 (PLoS ONE, 2015)
